The text below walks through data of PubChem BioAssay (NCI).

Holding throughout (experiment): NCI-60 one-dose screen, 48 h (100 = growth as untreated, 0 = no growth, -100 = all killed)
What all share (details): 10 µM

Assay [1] concerns HT29 colon.
The test system of assay [2] is SNB-75 CNS.
Assay [3] deals with SNB-19 CNS.
Assay [4] concerns PC-3 prostate.
Assay [5] deals with SK-MEL-5 melanoma.
Assay [6] relates to UACC-62 melanoma.
The subject of assay [7] is LOX IMVI melanoma.
The subject of assay [8] is SK-MEL-28 melanoma.
Assay [9] concerns SK-MEL-2 melanoma.
The test system of assay [10] is EKVX NSCLC.
The subject of assay [11] is SN12C renal.
Assay [12] relates to UO-31 renal.
The subject of assay [13] is TK-10 renal.
Assay [14] concerns ACHN renal.
Assay [15] has as its system CAKI-1 renal.
The test system of assay [16] is A498 renal.
The subject of assay [17] is MOLT-4 leukemia.
For assay [18], the system named is SR leukemia.
The test system of assay [19] is U251 CNS.
Assay [20] concerns CCRF-CEM leukemia.

Compounds without any hit were thinned out: in the full panel of roughly 83,000, 20% have a hit.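 Values shown are percent growth following 48 h exposure of cells in 96-well plates to a single concentration of compound; below 10 was considered active.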 Values without a mark were called inactive. Calls of active or inactive are those of the source.

Take `CN1CCC2(CC1)NC(=O)c1c(c3ccc(Cl)c(Cl)c3n1C)C2C#N` (stereo not drawn): the growth in assay [1] is 44.8%; in assay [2] it was 34.3%; in assay [3], 77.8%; in [4], 67.1%; in assay [5] it was 37.8%; in [6], -69.4% (active). Also, the growth was 76.6% in [7]; 70.4% in assay [8]; 99.6% in [9]; 89% in assay [10]; 64.3% in [11]; 61.7% in [12]. Moreover, the growth in assay [13] is 98.7%; in assay [14] it was 73.9%; in assay [15], -26.4% (active); in assay [16] it was 59.8%; in [17], 64.1%; in assay [18], 39.4%.
As for `C/C(N)=C(\C#N)C(=O)c1ccccc1`, the growth in [1] is 105%; in assay [2], 93.1%; in assay [3] it was 107%; in assay [19], 98.2%; in [4], 98.2%; in [6] it was 109%. The growth was 99.8% in assay [7]; 108% in assay [8]; 106% in [11]; 86.4% in assay [12]; 106% in assay [13]; 105% in [14]. Also, the growth was 107% in [15]; 91.5% in assay [16]; 102% in [20]; 110% in assay [17]; 112% in [18].
Turning to `COc1cc(/C=N/NC(=O)c2ccccc2Nc2cccc(C(F)(F)F)c2)cc(OC)c1OC`, the growth was 8.62% (active) in assay [1]; 4.15% (active) in assay [2]; 61.4% in assay [3]; -35.3% (active) in [4]; 29.2% in [5]; 10.3% in assay [6]. For the same compound, the growth was 11.9% in assay [7]; 39.3% in assay [8]; 53.5% in [10]; 57.4% in assay [11]; 41.4% in assay [12]; -18.2% (active) in [13]. Further, the growth was 29.2% in assay [15], -13.2% (active) in [16], 28.3% in assay [17] and -4.43% (active) in [18].
On to `O=C(Nc1ccncc1)C(=O)c1cn(S(=O)(=O)c2cc(Cl)cc(Cl)c2)c2ccccc12`, for which the growth in [1] is 42.4%; in assay [2], 59.6%; in [3], 82.4%; in assay [4] it was 63.9%; in assay [6], 57.4%; in assay [7] it was 48%. The growth in assay [8] is 78.4%; in assay [9], 61.7%; in [10] it was 52.3%; in assay [11], 73.5%; in assay [12] it was 75.2%; in [13], 73.1%. Also, the growth in [14] was 68.4%; in [15] it was 54.5%; in [16], 63.1%; in assay [20] it was 67.9%; in [17], 73%; in [18], 38%.
As to `CC1CC(=O)OC(C)C1` (stereo not drawn), the growth in [1] is 112%; in assay [2], 78.9%; in assay [3], 116%; in assay [4], 101%; in assay [5], 100%; in [6], 114%. Further, the growth in [7] was 102%; in [8] it was 102%; in assay [9], 90.1%; in [11], 109%; in [12], 94.1%; in assay [13], 104%. Moreover, the growth in [14] was 110%; in assay [15], 93%; in assay [16], 96.1%; in [20], 101%.
As to `Cc1cccc(Cl)c1NC(=O)c1ccc2nc(NC(=O)NC3CCN(C)CC3)sc2c1`, the growth is 29.6% in assay [1]; 6.73% (active) in assay [2]; 102% in assay [3]; 69.7% in assay [4]; 71.6% in assay [5]; 106% in assay [6]. Also, the growth in [7] was 79.7%; in assay [8], 108%; in [9], 126%; in [10], 90.9%; in [11], 73.8%; in [12], 84.1%. The growth in assay [13] is 83.8%; in assay [15], 100%; in [16], 104%; in assay [20], 83%; in assay [17], 77.9%; in assay [18], 86.7%.
On to `Cn1c(C(N)=O)cc2c1-c1nc(Nc3ccccc3)ncc1CCC2`, for which the growth in [1] was 70%; in [2] it was 35.6%; in [3], 58.4%; in [4], 59.5%; in assay [5], 72.1%; in assay [6] it was 37.1%. For the same compound, the growth was 40.5% in assay [7]; 68.7% in assay [8]; 46% in assay [9]; 28% in assay [11]; 12.5% in assay [12]; 23.7% in assay [13]. Further, the growth is 25.6% in [14]; 23.5% in assay [15]; -43.8% (active) in [16]; 43.5% in assay [20]; 42.3% in assay [17]; 17.3% in assay [18].
For the compound `O=C1/C(=C\c2ccc(Cl)cc2)CN(C(=S)Nc2ccccc2)C/C1=C\c1ccc(Cl)cc1`, the growth in assay [1] is -77% (active); in assay [2] it was -36.3% (active); in assay [3], -72.9% (active); in assay [4], -55.6% (active); in [5] it was -73% (active); in assay [6] it was -70.4% (active). In addition, the growth in assay [7] is -80.1% (active); in [8], -60.3% (active); in assay [9], -28.4% (active); in assay [11], -52% (active); in assay [12], -95% (active); in assay [13], -60.5% (active). Moreover, the growth is -86.8% (active) in [14]; -17.6% (active) in [15]; -2.03% (active) in assay [20]; 5.1% (active) in assay [17]; -15.1% (active) in [18].
